# Measurements from PubChem BioAssay (Tox21).
# “And” between values parts separate entries of the source, which are not always exact repeats. Identical values can stand only once. Records with an inconclusive call do not appear. A call without a number means that no potency is given here. A structure can be active in one record and inactive in another. The source made the active and inactive calls. Unless noted, calls follow the shape of the dose curve; as a rule, active = well fitted curve in the direction sought with a large enough effect in the repeat runs; inconclusive = weak or mixed curves; inactive = no such curve, though single readings can be large; an effect the other way counts as inactive or inconclusive.
# Assays:
# [1] = qHTS assay to identify small molecule antagonists of the estrogen related receptor (ERR) signaling pathway from Tox21 library - cell viability counter screen (AID 1224834); also: nearly all actives have a fitted effect of over 30% in size; also: potency is read from the fitted curve at half-maximal effect
# Outline: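 After 17.5 h of compound exposure at 37 C, ERR cells are incubated with CellTiter-Fluor for 30 min and fluorescence intensity serves as the viability measure.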
# [2] = biological target: Luciferin 4-monooxygenase (Photinus pyralis) (UniProt P08659); experiment: qHTS assay to identify small molecule inhibitors of firefly luciferase (AID 1224835); also: nearly all actives have a fitted effect of over 25% in size; also: potency is read from the fitted curve at half-maximal effect
# Luciferin 4-monooxygenase (Photinus pyralis), sequence (P08659 whole entry, looked up): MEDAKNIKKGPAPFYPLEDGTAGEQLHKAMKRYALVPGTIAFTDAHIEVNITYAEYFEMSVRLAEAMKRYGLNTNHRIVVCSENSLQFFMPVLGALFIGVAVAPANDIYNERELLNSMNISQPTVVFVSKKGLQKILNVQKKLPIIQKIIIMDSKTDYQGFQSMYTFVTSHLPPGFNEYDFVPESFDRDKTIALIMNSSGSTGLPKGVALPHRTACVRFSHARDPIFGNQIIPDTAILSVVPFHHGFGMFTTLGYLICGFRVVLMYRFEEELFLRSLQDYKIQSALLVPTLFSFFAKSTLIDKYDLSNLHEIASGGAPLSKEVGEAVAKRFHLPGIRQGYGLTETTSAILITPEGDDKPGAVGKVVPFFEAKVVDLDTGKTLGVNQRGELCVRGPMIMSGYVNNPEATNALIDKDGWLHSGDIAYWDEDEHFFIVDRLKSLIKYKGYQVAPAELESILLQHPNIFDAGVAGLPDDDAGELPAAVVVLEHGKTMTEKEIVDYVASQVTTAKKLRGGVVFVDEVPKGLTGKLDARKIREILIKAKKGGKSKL
# Outline: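 Quantitative HTS format; KM concentrations of both substrates. Purified P. pyralis FLuc activity quantified from luminescence images.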
# [3] = qHTS assay to identify small molecule antagonists of the constitutive androstane receptor (CAR) signaling pathway - cell viability counter screen (AID 1224837); also: nearly all actives have a fitted effect of over 45% in size; also: potency is read from the fitted curve at half-maximal effect
# Outline: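 Counter screen run in HepG2-CYP2B6-hCAR cells: 4 hr settle, compound titration (15 concentrations) with 50 nM CITCO, 23 hr at 37 C/5% CO2, CellTiter-Fluor fluorescence.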
# [4] = qHTS assay to identify small molecule antagonists of the estrogen related receptor signaling pathway with the pleiotropic PPARgamma coactivator (PGC) from Tox21 10K library - cell viability counter screen (AID 1224840; active = well fitted cell-killing curve with a large enough effect in the repeat runs, not every such curve was filed as active; also: nearly all actives have a fitted effect of over 40% in size; also: potency is read from the fitted curve at half-maximal effect)
# Outline: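 Following seeding of 2,000 PGC/ERR cells/well and 6 hours' incubation, test compounds were delivered in DMSO. The plates then sat 17.5 hours at 37 C before a fluorogenic live-cell protease reagent (CellTiter-Fluor) was read after 30 min.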
# [5] = qHTS assay to identify small molecule antagonists of the estrogen related receptor signaling pathway with the pleiotropic PPARgamma coactivator (PGC) from Tox21 10K library (AID 1224841; call rule not given here; also: actives are mostly falling curves and most rising ones were filed inactive; nearly all actives have a fitted effect of over 50% in size; also: potency is read from the fitted curve at half-maximal effect)
# Outline: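 qHTS antagonist format: PGC/ERR cells, 2k/well, compound in DMSO by pin transfer after 6 h attachment, 18 h treatment at 37 C, One-Glo luminescence read at 30 min.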
# [6] = qHTS assay to identify small molecule agonists of the estrogen related receptor signaling pathway with the pleiotropic PPARgamma coactivator (PGC) from Tox21 10K library (AID 1224842); also: nearly all actives have a fitted effect of over 15% in size; also: potency is read from the fitted curve at half-maximal effect
# Outline: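 PGC/ERR reporter cells (NTP line) were seeded 2,000 per well, rested 6 h at 37 C/5% CO2, then pin-dosed with compounds in DMSO for 18 h at 37 C; luciferase read by One-Glo luminescence after 30 min at room temperature.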
# [7] = biological target: Thyrotropin receptor (Homo sapiens) (UniProt P16473); experiment: qHTS assay to identify small molecule agonists of the thyroid stimulating hormone receptor (TSHR) signaling pathway (AID 1224843; calls by dose curve; also: nearly all actives have a fitted effect of over 45% in size; also: potency is read from the fitted curve at half-maximal effect)
# Thyrotropin receptor (Homo sapiens), sequence (P16473 whole entry, looked up): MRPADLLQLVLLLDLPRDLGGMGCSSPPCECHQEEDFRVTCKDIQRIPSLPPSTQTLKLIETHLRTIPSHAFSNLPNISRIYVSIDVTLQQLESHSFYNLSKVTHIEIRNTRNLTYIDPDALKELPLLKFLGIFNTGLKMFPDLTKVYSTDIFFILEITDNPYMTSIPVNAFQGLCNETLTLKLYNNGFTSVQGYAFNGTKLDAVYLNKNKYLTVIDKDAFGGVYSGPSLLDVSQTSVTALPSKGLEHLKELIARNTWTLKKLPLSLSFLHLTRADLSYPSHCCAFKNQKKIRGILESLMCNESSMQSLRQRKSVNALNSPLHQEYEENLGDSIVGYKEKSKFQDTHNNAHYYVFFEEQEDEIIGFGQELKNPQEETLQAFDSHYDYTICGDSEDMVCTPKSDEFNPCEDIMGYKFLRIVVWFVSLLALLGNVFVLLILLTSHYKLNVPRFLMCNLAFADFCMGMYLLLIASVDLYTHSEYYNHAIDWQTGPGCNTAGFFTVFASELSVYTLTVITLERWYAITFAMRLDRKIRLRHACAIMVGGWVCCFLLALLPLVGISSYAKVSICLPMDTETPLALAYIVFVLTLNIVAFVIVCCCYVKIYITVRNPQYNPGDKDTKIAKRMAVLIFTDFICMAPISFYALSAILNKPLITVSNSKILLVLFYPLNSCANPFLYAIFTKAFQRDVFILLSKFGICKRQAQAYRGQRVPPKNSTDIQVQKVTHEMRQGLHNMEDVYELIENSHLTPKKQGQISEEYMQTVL
# Outline: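 Cell line HEK293 with TSHR; density 800/well. Exposure 30 min RT. Readout HTRF cAMP (cAMP-d2/anti-cAMP-cryptate), 1 h RT before reading.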
# [8] = qHTS assay to identify small molecule agonists of the hypoxia (HIF-1) signaling pathway - cell viability counter screen (AID 1224844; calls by dose curve; also: nearly all actives have a fitted effect of over 50% in size; also: potency is read from the fitted curve at half-maximal effect)
# Outline: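 Cells (HRE-bla ME-180, 2,000 per well) sat 5 hrs at 37C, got compound for 17 hrs, were read for CCF4-AM FRET, and were finally lysed with CellTiter-Glo for a 30 min room-temperature luminescence read.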
# [9] = qHTS assay to identify small molecule antagonists of the retinoic acid receptor (RAR) signaling pathway (AID 1159552; also: nearly all actives have a fitted effect of over 50% in size; also: potency is read from the fitted curve at half-maximal effect)
# Outline: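 Luminescent RARE reporter read-out in C3RL4 cells: 6 hr co-treatment at 37 C of test compounds with retinol at 1 uM final. Cells plated overnight beforehand; luciferase reagent incubated 30 min at room temperature before reading.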
# [10] = qHTS assay to identify small molecule agonists of the constitutive androstane receptor (CAR) signaling pathway - cell viability counter screen (AID 1224836); also: nearly all actives have a fitted effect of over 45% in size; also: potency is read from the fitted curve at half-maximal effect
# Outline: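 Cell viability multiplexed with the CAR agonist screen: CellTiter-Fluor fluorescence after 23 hr at 37 C. HepG2-CYP2B6-hCAR cells got compounds at 15 concentrations with PK11195 at 0.75 uM final.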
# [11] = biological target: Nuclear receptor subfamily 1 group I member 3 (Homo sapiens) (UniProt Q14994); experiment: qHTS assay to identify small molecule antagonists of the constitutive androstane receptor (CAR) signaling pathway (AID 1224838);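 also: HepG2 cells stably expressing hCAR with CYP2B6 luciferase reporter stimulated by CITCO; nearly all actives have a fitted effect of over 40% in size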; also: potency is read from the fitted curve at half-maximal effect
# Nuclear receptor subfamily 1 group I member 3 (Homo sapiens), sequence (Q14994 whole entry, looked up): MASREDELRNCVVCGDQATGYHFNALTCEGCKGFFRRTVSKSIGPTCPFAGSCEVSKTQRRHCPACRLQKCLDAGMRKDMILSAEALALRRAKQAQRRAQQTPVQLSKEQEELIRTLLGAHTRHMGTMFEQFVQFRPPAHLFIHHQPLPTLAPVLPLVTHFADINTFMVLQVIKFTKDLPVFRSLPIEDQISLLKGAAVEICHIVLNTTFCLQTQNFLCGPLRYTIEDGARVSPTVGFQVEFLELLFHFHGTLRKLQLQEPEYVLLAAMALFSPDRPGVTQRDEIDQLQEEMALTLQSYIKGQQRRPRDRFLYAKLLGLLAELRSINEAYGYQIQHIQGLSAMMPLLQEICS
# Outline: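 Cell line: HepG2 double-stable for hCAR and CYP2B6-2.2kb reporter. Agonist: CITCO, 50 nM final. Compounds: 15 concentrations, 24 h, 37 C. Detection: ONE-Glo luminescence.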
# [12] = biological target: Nuclear receptor subfamily 1 group I member 3 (Homo sapiens) (UniProt Q14994); experiment: qHTS assay to identify small molecule agonists of the constitutive androstane receptor (CAR) signaling pathway (AID 1224839); also: nearly all actives have a fitted effect of over 15% in size; also: potency is read from the fitted curve at half-maximal effect
# Outline: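 Luminescent ONE-Glo read-out after 24 hr, 37 C exposure of double-stable HepG2-CYP2B6-hCAR reporter cells to a 15-point compound series, in the presence of 0.75 uM PK11195 (final).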
# [13] = qHTS assay to identify small molecule agonists of the retinoic acid receptor (RAR) signaling pathway (AID 1159553)
# Outline: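 Reporter readout comes from luciferase under RARE control in C3RL4 cells; compound exposure lasts 6 hr at 37 C in 5% CO2, and luminescence is recorded following a 30 min room-temperature incubation with reagent.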
# [14] = qHTS assay to identify small molecule antagonists of the estrogen related receptor (ERR) signaling pathway - cell viability counter screen (AID 1224818); also: series mostly up to about 46 µM
# Outline: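 After a 6 h pre-incubation, ERR cells were dosed by pin tool with compounds, positive/negative controls or DMSO alone. Following 17.5 h at 37 C and 30 min with CellTiter-Fluor, fluorescence was recorded.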
# [15] = qHTS assay to identify small molecule antagonists of the estrogen related receptor (ERR) signaling pathway (AID 1224819;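 also: luminescence from an ERR-driven luciferase reporter measured with One-Glo reagent; series mostly up to about 46 µM; nearly all actives have a fitted effect of over 50% in size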)
# Outline: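 Luminescence readout (One-Glo, 30 min, RT) of ERR cell line after 18 h compound exposure at 37 C; cells seeded 2,000/well, pre-incubated 6 h, compounds pinned from DMSO stocks.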
# [16] = tested on: estrogen-related receptor alpha (ERRalpha) with PGC-1alpha coactivator, human; experiment: qHTS assay to identify small molecule antagonists of the estrogen related receptor signaling pathway with the pleiotropic PPARgamma coactivator (PGC) (AID 1224821; calls by dose curve)
# Outline: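 Luminescent read-out (One-Glo, 30 min at room temperature) following 18 h treatment of PGC/ERR cells at 37 C with compounds delivered in DMSO. Cells had settled 6 h at 37 C/5% CO2 before dosing.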
# [17] = qHTS assay to identify small molecule antagonists of the estrogen related receptor signaling pathway with the pleiotropic PPARgamma coactivator (PGC) cell viability counter screen (AID 1224822; also: series mostly up to about 46 µM)
# Outline: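 PGC/ERR cells were plated at 2,000 per well and allowed 6 h to settle before compound addition. Following 17.5 h at 37 C, CellTiter-Fluor reagent was added and fluorescence was read 30 min later.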
# [18] = qHTS assay to identify small molecule agonists of the estrogen related receptor signaling pathway with the pleiotropic PPARgamma coactivator (PGC) (AID 1224823)
# Outline: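 Steps: plate PGC/ERR cells at 2,000 cells/well; incubate 6 h, 37 C/5% CO2; pin-transfer compounds (DMSO); incubate 18 h, 37 C; add One-Glo; 30 min RT; read luminescence.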
SMILES,Potency [1],Potency [2],Potency [3],Potency [4],Potency [5],Potency [6],Potency [7],Potency [8],Potency [9],Potency [10],Potency [11],Potency [12],Potency [13],outcome [14],outcome [15],outcome [16],outcome [17],outcome [18]
O=[N+]([O-])O[C@H]1CO[C@H]2[C@@H]1OC[C@H]2O[N+](=O)[O-],inactive,inactive,inactive,inactive,inactive,inactive,inactive,inactive,–,–,–,–,–,–,–,–,–,–
CCOP(=S)(S)OCC,inactive,33.4 µM (active),inactive,inactive,inactive,inactive,inactive,inactive,inactive,inactive,inactive,inactive,–,–,–,–,–,–
C[C@@H]1C[C@@H]([C@H](O)CC2CC(=O)NC(=O)C2)C(=O)[C@@H](C)C1,430 nM (active) and 154 nM (active) and 266 nM (active),inactive,765 nM (active) and 611 nM (active),inactive,682 nM (active) and 433 nM (active) and 531 nM (active),inactive,inactive,0.379 µM (active),–,969 nM (active),–,–,–,–,–,–,–,–
CC(CC(C(N)=O)(c1ccccc1)c1ccccc1)N(C)C (stereo unspecified),inactive,inactive,inactive,inactive,–,–,inactive,inactive,–,–,–,–,–,–,–,–,–,–
CCCN(CCC)c1c([N+](=O)[O-])cc(C(C)C)cc1[N+](=O)[O-],inactive,inactive,inactive,inactive,–,–,6.71 µM (active) and 12.2 µM (active),inactive,inactive,–,inactive and 1 nM (active),33.6 µM (active) and inactive,inactive,–,–,–,–,–
CCC1(C2=NCCN2)Cc2ccccc2O1 (stereo unspecified),–,inactive,inactive,inactive,inactive,inactive,inactive,inactive,–,inactive,–,–,–,inactive,inactive,inactive,inactive,inactive
CCCC[P+](CC)(CCCC)CCCC (tested in a mixture with another compound),inactive,inactive,inactive,inactive,–,–,inactive,inactive,–,inactive,–,–,–,–,–,–,–,–
CCc1cnc(C2=NC(C)(C(C)C)C(=O)N2)c(C(=O)O)c1 (stereo unspecified),inactive,inactive,inactive,inactive,–,–,inactive,inactive,inactive,inactive,inactive,inactive,inactive,–,–,–,–,–
CCCCCCCCCCCCCCCl,inactive,inactive,inactive,inactive,–,–,inactive,inactive,inactive,inactive,inactive,inactive,inactive,–,–,–,–,–
O=C(O)c1cc(Cl)ccc1Cl,inactive,inactive,inactive,inactive,–,–,–,inactive,inactive,–,–,–,inactive,–,–,–,–,–
CCCCNC(=O)OCC#CI,–,inactive,–,68.2 µM (active) and 61.1 µM (active),–,inactive,8.59 µM (active) and 4.33 µM (active),48.7 µM (active),43.1 µM (active) and 54.5 µM (active),30600 nM (active),54.2 µM (active) and 24.3 µM (active),inactive,–,–,–,–,–,–
C=C(C)C(=O)OCCCCOC(=O)C(=C)C,inactive,–,inactive,inactive,inactive,inactive,inactive,inactive,inactive,–,inactive,inactive,inactive,–,–,–,–,–
Clc1ccc(Cl)c(Cl)c1,inactive,–,inactive,inactive,inactive,inactive,2.98 µM (active) and inactive,inactive,inactive,inactive,inactive,inactive,inactive,–,–,–,–,–
CN(C)c1ccc(N=O)cc1,–,–,30.7 µM (active) and 27.3 µM (active),19.4 µM (active) and 30.6 µM (active),inactive,9.72 µM (active) and 8.63 µM (active),–,–,–,27.4 µM (active) and 43.3 µM (active),43.4 µM (active) and 43.3 µM (active),4.87 µM (active),–,–,–,–,–,–
N#CC1(N=NC2(C#N)CCCCC2)CCCCC1,inactive,inactive,inactive,inactive,inactive,inactive,–,inactive,–,–,inactive,inactive,inactive,–,–,–,–,–
CCc1ccccc1N,inactive,inactive,inactive,inactive,–,–,inactive,inactive,inactive,inactive,inactive,inactive,–,–,–,–,–,–
CCCCCl,inactive,inactive,inactive,inactive,inactive,inactive,inactive,inactive,–,inactive,–,–,inactive,–,–,–,–,–
OCCSSCCO,inactive,inactive,inactive,inactive,–,–,–,inactive,–,inactive,inactive,inactive,–,–,–,–,–,–
